IL1B secr inh: inflammasome signaling inhibition, IL-1 beta readout. THP-1 LPS/ATP IL-1B secretion, AlphaLISA, 16 h; active compounds read low. 4.7% of 360,000 active. AID 743279. activity change, % at 57.5 µM; in the data active means activity change below about -50%; inconclusive means mostly about -30% to -49%
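Secreted IL-1B measured by AlphaLISA bead assay after 16 h compound exposure of THP-1 cells; compounds (final up to 57.5 uM) added 1 h before LPS (250 ng/mL) and ATP (1.25 mM) stimulation; lower signal means less secretion.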
RORg inh: ROR gamma (mouse) transcription inhibition; P51450; Drosophila S2 Gal4-RORgamma UAS-luciferase reporter, 20 h; Potency, µM (titrated, usually from 53.6 µM), most hits filed as inhibitors; 5.4% of 310,000 active; further: nearly all actives have a fitted effect of over 60% in size
Target sequence (P51450 whole entry, looked up, the tested form may be a part): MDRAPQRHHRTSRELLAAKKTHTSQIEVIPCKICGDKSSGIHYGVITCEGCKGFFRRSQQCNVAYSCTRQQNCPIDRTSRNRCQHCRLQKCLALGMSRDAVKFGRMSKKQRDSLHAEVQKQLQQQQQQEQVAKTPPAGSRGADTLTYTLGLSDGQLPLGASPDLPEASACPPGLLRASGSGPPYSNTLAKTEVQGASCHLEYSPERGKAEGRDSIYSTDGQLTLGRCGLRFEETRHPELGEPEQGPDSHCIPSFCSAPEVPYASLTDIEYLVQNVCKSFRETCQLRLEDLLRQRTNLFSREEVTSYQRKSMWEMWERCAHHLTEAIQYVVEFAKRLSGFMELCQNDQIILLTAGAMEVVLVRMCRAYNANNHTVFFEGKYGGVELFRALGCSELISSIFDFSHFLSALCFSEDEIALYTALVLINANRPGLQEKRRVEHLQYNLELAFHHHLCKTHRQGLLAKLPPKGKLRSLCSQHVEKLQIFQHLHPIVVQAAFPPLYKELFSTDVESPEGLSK
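Luminescence from a UAS-regulated Photinus luciferase reporter in stably transfected Drosophila Schneider cells is measured; decreased signal marks ROR gamma inhibition. Fusion expression is induced by 700 uM copper sulfate for 20 hr.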
TDP1 cell noCPT: qHTS for Inhibitors of human tyrosyl-DNA phosphodiesterase 1 (TDP1): qHTS in cells in absence of CPT | AID 686978, 2013 | Potency, µM (doses to about 46.2 µM), actives largely listed as inhibitors | 15% of 420,000 active | DT40 Tdp1-/- hTDP1 cells, no CPT, ATP luminescence, 48 h; further: nearly all actives have a fitted effect of over 55% in size
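Chicken DT40 Tdp1-/- cells stably complemented with human TDP1 were seeded at 400 cells/well with DMSO in place of 20 nM camptothecin. After compound pinning, cells grew at least 48 hr at 37 °C; viability read by CellTiter-Glo luminescence.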
DT40 TDP1 CPT: growth inhibition of DT40 Tdp1-/-;hTDP1 cells with camptothecin (screen for TDP1 inhibitors); chicken DT40 Tdp1-/-;hTDP1 cells + 20 nM CPT, ATP luminescence, 48 h; Potency, µM (highest dose often 46.2 µM), hits mostly inhibitors; 12% of 420,000 active; AID 686979; further: nearly all actives have a fitted effect of over 55% in size
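Chicken DT40 Tdp1-/- cells stably complemented with human TDP1 were seeded at 400 cells/well in medium containing 20 nM camptothecin, exposed to pin-transferred compounds, and grown at 37 °C for at least 48 hr. Viability was read as ATP luminescence.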
LDHA inh: blocks human lactate dehydrogenase A. activity change, % (values are at about 110 or 230 µM). 0.15% of 480,000 active. purified LDHA, NADH/diaphorase-resazurin fluorescence; active compounds read low; in the data active means activity change below about -30%; inconclusive means mostly about -25% to -30%
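Resorufin fluorescence (ex540/em590), read at 0 and 20 min after diaphorase/resazurin addition, reports the NADH left after a 5 min room-temperature reaction of 2 nM human LDH5 with 0.06 mM NADH and 0.2 mM pyruvate.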
VP16 counter: inhibits Gal4-VP16 luciferase reporter, ROR gamma counter-screen; Drosophila S2 Gal4-VP16 UAS-luciferase, luminescence, 20 h; Potency, µM (series often up to 53.6 µM), usual class: inhibitors; 3.5% of 310,000 active;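 further: Gal4-VP16 expression switched on by copper sulfate through the metallothionein promoter; nearly all actives have a fitted effect of over 50% in size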
A number is an active result; – = inactive; ? = inconclusive; · = not tested or not shown; [ ] = another dose, or the depositor's remark. A selection: hits, their analogues and other compounds. The true share with any hit is near 18%. Unless noted, the call rests on the fitted dose curve; in most records, active means well fitted curve in the direction sought with a large enough effect; inconclusive means small, poorly fitted or top-dose-only effect, or another doubt; inactive means no such curve, though single readings can be large; an effect the other way counts as inactive or inconclusive.

SMILES	IL1B secr inh	RORg inh	TDP1 cell noCPT	DT40 TDP1 CPT	LDHA inh	VP16 counter
CCOC(=O)N1CCc2c(sc3c2c(=O)n(-c2ccc(CC)cc2)c(=O)n3CC(=O)NCC2CCCO2)C1 (stereo unspecified)	–	–	1.3µM	4.61µM	–	–
C=CCn1c(NCc2ccccc2)nc2ccccc21	–	–	–	–	–	?
COc1cc(C)c(NC(=O)CC2CC3CCC2C3)cc1OC (stereo unspecified)	·	·	·	·	–	·
O=C(NCc1ccc(Cl)cc1Cl)C1CCCN(c2ncnc3nc[nH]c23)C1 (stereo unspecified)	·	·	·	·	–	·
CCc1nnc(NC(=O)c2cc(OC)c(OC)cc2OC)s1	·	·	·	·	–	·
COc1ccc2c(c1)CCC/C2=N\NC(=O)c1ccoc1C	–	40µM	–	–	–	?
Cc1ccccc1Cn1c(CCCNC(=O)C2CCCCC2)nc2ccccc21	·	·	15µM	18µM	–	·
CCOC(=O)C1CCN(C(=O)c2ccccc2NC(=O)c2ccc(Cl)cc2)CC1	–	–	23µM	?	–	–
CC(=O)Nc1cc2c(cc1[N+](=O)[O-])-c1ccccc1C2O (stereo unspecified)	?	·	12µM	?	–	·
Cc1cccc(C2c3[nH]c4ccccc4c3CCN2C(=O)c2nn(C)c(=O)c3ccccc23)n1 (stereo unspecified)	-59.4	–	?	?	–	–
O=c1c(-c2ccccc2)nnc2sc(-c3ccc(F)c(Cl)c3)nn12	·	·	·	·	–	·
CC1(C(=O)Nc2cccc(C(F)(F)F)c2)Cc2c(-c3ccccc3)ccnc2O1 (stereo unspecified)	–	·	?	?	–	·
O=C(c1ccc2c(c1)N(Cc1ccc(Cl)cc1)C(=O)c1ccccc1S2=O)N1CCN(c2ccccc2F)CC1 (stereo unspecified)	·	·	20.6µM	23.1µM	–	·
CN(C)CCCOC(=O)COc1ccccc1	·	·	·	·	–	·
CCCCSCCCNC(=O)c1ccc(CS(=O)(=O)c2ccc(OC)cc2)o1	–	–	?	18µM	–	–
C=CCc1c(C)nc2nc(SCC(=O)Nc3cccc(Cl)c3)nn2c1C	·	·	–	20.6µM	–	·
Cc1cccc(C(=O)N2CCC(Cc3ccccc3)CC2)c1[N+](=O)[O-]	-87	–[10 µM]	6.5µM	8.2µM	–	–
O=S(=O)(/N=c1\ssc(-c2ccccc2)c1Cl)c1ccccc1	·	·	·	·	–	·
C/C(=C\C(=O)c1ccccc1)NNc1nc2ccccc2s1	–	7.9µM	?	?	–	?
c1ccc(Nc2nc(NCC3CCCO3)c3ccccc3n2)cc1 (stereo unspecified)	-101	–	3.3µM	3.7µM	–	?
COc1ccc(NC(=O)C(C)Sc2ccccc2C(=O)NCC(=O)C(C)(C)C)cc1OC (stereo unspecified)	·	·	·	·	–	·
Cc1ccc(N2C(=O)[C@@H]3[C@H](C2=O)C2CCCN2[C@@H]3C(=O)c2ccccc2)cc1 (stereo partly specified)	–	6.3µM	?	–	–	?
COc1ccccc1OCCn1c(C(C)Oc2ccccc2)nc2ccccc21 (stereo unspecified)	·	·	?	26µM	–	·
COc1ccc(N(C)C(=O)Cc2noc3ccccc23)c(OC)c1	·	·	·	·	–	·
Cc1ccc(-c2csc3nnc(SCC(=O)Nc4nsc(-c5ccccc5)n4)n23)cc1	–	–	23µM	21µM	–	–
SMILES	IL1B secr inh	RORg inh	TDP1 cell noCPT	DT40 TDP1 CPT	LDHA inh	VP16 counter
CCOC(=O)CSc1nc2sc3c(c2c(=O)n1Cc1ccccc1)CC(C)CC3 (stereo unspecified)	·	·	12µM	?	–	·
CN(Cc1ccncc1)C(=O)CCCNC(=O)C1CC1	·	·	·	·	–	·
Cn1c(CNc2ccccc2)c(C#N)c2ccccc21	·	·	·	·	–	·
COc1ccccc1-c1nnc(SC(C(=O)c2c[nH]c3ccccc23)c2ccccc2)n1C (stereo unspecified)	-51.2	?	16.4µM	20.6µM	–	–
Brc1cc(Br)c2ncnc(N3CCCCC3)c2c1	–	–[10 µM]	13µM	21µM	–	–
CCOC(=O)C1=C(C)NC(=O)NC1c1ccc(N(C)C)cc1 (stereo unspecified)	–	–	–	–	–	–
CCN1CCN(c2cc(C)c3cc(NC(=O)c4cccs4)ccc3n2)CC1	?	–	?	?	–	–
O=C1c2ccccc2NC(c2ccc(OCc3ccccc3)c(OCc3ccccc3)c2)N1Cc1ccco1 (stereo unspecified)	·	·	13µM	11µM	–	·

High-throughput results deposited in PubChem by National Center for Advancing Translational Sciences (NCATS).
